In the supplement of paper PMC7411054:

What was measured:
Assay in all cases: phenotypically active (imaging signature differs from DMSO and reproducible) at any of 0.3-9 uM (binary (1 = active, 0 = inactive)); higher = active
Details in all cases: treatment time: 24 h
A549-ACTB-RAB5A = test system: A549-ACTB-RAB5A
Summary of the method: (§1)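 Two criteria together defined phenotypic activity: deviation and reproducibility. Deviation meant ≥3 of 4 wells beyond the 95th percentile of Euclidean distances in solvent control wells, and reproducibility meant a median replicate Pearson correlation above the 95th percentile of non-replicates. Wells had been treated for 24 h at 0.3, 1, 3 or 9 µM in fifteen gene-edited A549, HepG2 and WPMY1 reporter lines before live imaging.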

A549-CANX-COX4 = test system: A549-CANX-COX4
Summary of the method: as §1

A549-GM130-SQSTM1 = test system: A549-GM130-SQSTM1
Summary of the method: as §1

A549-TP53BP1-CLTA = test system: A549-TP53BP1-CLTA
Summary of the method: as §1

A549-TUBA1B-RELA = test system: A549-TUBA1B-RELA
Summary of the method: as §1

HepG2-ACTB-RAB5A = test system: HepG2-ACTB-RAB5A
Summary of the method: as §1

HepG2-CANX-COX4 = test system: HepG2-CANX-COX4
Summary of the method: as §1

HepG2-GM130-SQSTM1 = test system: HepG2-GM130-SQSTM1
Summary of the method: as §1

HepG2-TP53BP1-CLTA = test system: HepG2-TP53BP1-CLTA
Summary of the method: as §1

HepG2-TUBA1B-RELA = test system: HepG2-TUBA1B-RELA
Summary of the method: as §1

WPMY1-ACTB-RAB5A = test system: WPMY1-ACTB-RAB5A
Summary of the method: as §1

WPMY1-CANX-COX4 = test system: WPMY1-CANX-COX4
Summary of the method: as §1

WPMY1-GM130-SQSTM1 = test system: WPMY1-GM130-SQSTM1
Summary of the method: as §1

WPMY1-TP53BP1-CLTA = test system: WPMY1-TP53BP1-CLTA
Summary of the method: as §1

WPMY1-TUBA1B-RELA = test system: WPMY1-TUBA1B-RELA
Summary of the method: as §1

Measured: phenotypically active

COc1ccc2c3c1O[C@H]1C(=O)CC[C@@]4(O)[C@@H](C2)N(C)CC[C@]314 [oxycodone]
inactive: A549-ACTB-RAB5A 0 | A549-CANX-COX4 0 | A549-GM130-SQSTM1 0 | A549-TP53BP1-CLTA 0 | A549-TUBA1B-RELA 0 | HepG2-ACTB-RAB5A 0 | HepG2-CANX-COX4 0 | HepG2-GM130-SQSTM1 0 | HepG2-TP53BP1-CLTA 0 | HepG2-TUBA1B-RELA 0 | WPMY1-ACTB-RAB5A 0 | WPMY1-CANX-COX4 0 | WPMY1-GM130-SQSTM1 0 | WPMY1-TP53BP1-CLTA 0 | WPMY1-TUBA1B-RELA 0

Cc1nnc2n1-c1ccc(Cl)cc1C(c1ccccc1)=NC2 [alprazolam]
inactive: A549-ACTB-RAB5A 0 | A549-CANX-COX4 0 | A549-GM130-SQSTM1 0 | A549-TP53BP1-CLTA 0 | A549-TUBA1B-RELA 0 | HepG2-ACTB-RAB5A 0 | HepG2-CANX-COX4 0 | HepG2-GM130-SQSTM1 0 | HepG2-TP53BP1-CLTA 0 | HepG2-TUBA1B-RELA 0 | WPMY1-ACTB-RAB5A 0 | WPMY1-CANX-COX4 0 | WPMY1-GM130-SQSTM1 0 | WPMY1-TP53BP1-CLTA 0 | WPMY1-TUBA1B-RELA 0

Clc1ccc2c(c1)C(c1ccccc1)=NCc1nncn1-2 [estazolam]
inactive: A549-ACTB-RAB5A 0 | A549-CANX-COX4 0 | A549-GM130-SQSTM1 0 | A549-TP53BP1-CLTA 0 | A549-TUBA1B-RELA 0 | HepG2-ACTB-RAB5A 0 | HepG2-CANX-COX4 0 | HepG2-GM130-SQSTM1 0 | HepG2-TP53BP1-CLTA 0 | HepG2-TUBA1B-RELA 0 | WPMY1-ACTB-RAB5A 0 | WPMY1-CANX-COX4 0 | WPMY1-GM130-SQSTM1 0 | WPMY1-TP53BP1-CLTA 0 | WPMY1-TUBA1B-RELA 0

CC(C)[C@H]1C(=O)O[C@@H]2CCN3CC=C(COC(=O)[C@](C)(O)[C@@]1(C)O)[C@H]23 [Trichodesmine]
inactive: A549-ACTB-RAB5A 0 | A549-CANX-COX4 0 | A549-GM130-SQSTM1 0 | A549-TP53BP1-CLTA 0 | A549-TUBA1B-RELA 0 | HepG2-ACTB-RAB5A 0 | HepG2-CANX-COX4 0 | HepG2-GM130-SQSTM1 0 | HepG2-TP53BP1-CLTA 0 | HepG2-TUBA1B-RELA 0 | WPMY1-ACTB-RAB5A 0 | WPMY1-CANX-COX4 0 | WPMY1-GM130-SQSTM1 0 | WPMY1-TP53BP1-CLTA 0 | WPMY1-TUBA1B-RELA 0

COc1ccc2c(c1O)-c1c(OC)c(OC)cc3c1[C@H](C2)N(C)CC3 [Isocorydine (+)]
inactive: A549-ACTB-RAB5A 0 | A549-CANX-COX4 0 | A549-GM130-SQSTM1 0 | A549-TP53BP1-CLTA 0 | A549-TUBA1B-RELA 0 | HepG2-ACTB-RAB5A 0 | HepG2-CANX-COX4 0 | HepG2-GM130-SQSTM1 0 | HepG2-TP53BP1-CLTA 0 | HepG2-TUBA1B-RELA 0 | WPMY1-ACTB-RAB5A 0 | WPMY1-CANX-COX4 0 | WPMY1-GM130-SQSTM1 0 | WPMY1-TP53BP1-CLTA 0 | WPMY1-TUBA1B-RELA 0

CC(=O)O[C@H]1C[C@@H]2CC[C@@H]3[C@H](CC[C@@]4(C)[C@H]3C[C@H]([N+]3(C)CCCCC3)[C@@H]4OC(C)=O)[C@@]2(C)C[C@@H]1[N+]1(C)CCCCC1 [pancuronium]
inactive: A549-ACTB-RAB5A 0 | A549-CANX-COX4 0 | A549-GM130-SQSTM1 0 | A549-TP53BP1-CLTA 0 | A549-TUBA1B-RELA 0 | HepG2-ACTB-RAB5A 0 | HepG2-CANX-COX4 0 | HepG2-GM130-SQSTM1 0 | HepG2-TP53BP1-CLTA 0 | HepG2-TUBA1B-RELA 0 | WPMY1-ACTB-RAB5A 0 | WPMY1-CANX-COX4 0 | WPMY1-GM130-SQSTM1 0 | WPMY1-TP53BP1-CLTA 0 | WPMY1-TUBA1B-RELA 0

CCN1C[C@@]2(COC)C3[C@@H](OC)[C@H]4[C@H]1C3([C@@H]1C[C@@]3(O)[C@H](OC(=O)c5ccccc5)[C@@H]1[C@]4(OC(C)=O)[C@@H](O)[C@@H]3OC)[C@H](OC)C[C@H]2O [Aconitine]
inactive: A549-ACTB-RAB5A 0 | A549-CANX-COX4 0 | A549-GM130-SQSTM1 0 | A549-TP53BP1-CLTA 0 | A549-TUBA1B-RELA 0 | HepG2-ACTB-RAB5A 0 | HepG2-CANX-COX4 0 | HepG2-GM130-SQSTM1 0 | HepG2-TP53BP1-CLTA 0 | HepG2-TUBA1B-RELA 0 | WPMY1-ACTB-RAB5A 0 | WPMY1-CANX-COX4 0 | WPMY1-GM130-SQSTM1 0 | WPMY1-TP53BP1-CLTA 0 | WPMY1-TUBA1B-RELA 0

CO[C@H]1C=C2CCN(C)[C@H]2[C@@H]2c3cc4c(cc3[C@@H](O)O[C@@H]21)OCO4 [Unsevine]
inactive: A549-ACTB-RAB5A 0 | A549-CANX-COX4 0 | A549-GM130-SQSTM1 0 | A549-TP53BP1-CLTA 0 | A549-TUBA1B-RELA 0 | HepG2-ACTB-RAB5A 0 | HepG2-CANX-COX4 0 | HepG2-GM130-SQSTM1 0 | HepG2-TP53BP1-CLTA 0 | HepG2-TUBA1B-RELA 0 | WPMY1-ACTB-RAB5A 0 | WPMY1-CANX-COX4 0 | WPMY1-GM130-SQSTM1 0 | WPMY1-TP53BP1-CLTA 0 | WPMY1-TUBA1B-RELA 0

CNC(C)(C)Cc1ccccc1 [mephentermine]
inactive: A549-ACTB-RAB5A 0 | A549-CANX-COX4 0 | A549-GM130-SQSTM1 0 | A549-TP53BP1-CLTA 0 | A549-TUBA1B-RELA 0 | HepG2-ACTB-RAB5A 0 | HepG2-CANX-COX4 0 | HepG2-GM130-SQSTM1 0 | HepG2-TP53BP1-CLTA 0 | HepG2-TUBA1B-RELA 0 | WPMY1-ACTB-RAB5A 0 | WPMY1-CANX-COX4 0 | WPMY1-GM130-SQSTM1 0 | WPMY1-TP53BP1-CLTA 0 | WPMY1-TUBA1B-RELA 0

C/C=C1/C[N+]2(C)CC[C@]34C(=C(C=O)[C@H]1C[C@@H]32)Nc1ccccc14 (stereo not given in full) [Fluorocurarine chloride]
inactive: A549-ACTB-RAB5A 0 | A549-CANX-COX4 0 | A549-GM130-SQSTM1 0 | A549-TP53BP1-CLTA 0 | A549-TUBA1B-RELA 0 | HepG2-ACTB-RAB5A 0 | HepG2-CANX-COX4 0 | HepG2-GM130-SQSTM1 0 | HepG2-TP53BP1-CLTA 0 | HepG2-TUBA1B-RELA 0 | WPMY1-ACTB-RAB5A 0 | WPMY1-CANX-COX4 0 | WPMY1-GM130-SQSTM1 0 | WPMY1-TP53BP1-CLTA 0 | WPMY1-TUBA1B-RELA 0
